# High-throughput results as filed in PubChem BioAssay.
# Shiga toxin inh – Shiga toxin inhibition; Vero cells, Shiga toxin protein synthesis inhibition reporter; inhibition, % at 38.7 µM; actives 9.2% (n = 290,000); in the data active = inhibition mostly above about 28%, no sharp cut-off; inactive = mostly below about 43%; also: 0% is about no effect
# CHX counter – counter-screen hit for Shiga toxin inhibitors, cycloheximide. cell reporter, cycloheximide protein synthesis inhibition counterscreen. max response, %. actives 12% (n = 300,000). AID 2314; in the data active = max response mostly above about 13%, no sharp cut-off; inactive = mostly below about 14%; also: read at 38.3 µM for the half of the compounds with a filed dose; 0% is about no effect
# Sm TGR inh – inhibitors of Schistosoma mansoni thioredoxin glutathione reductase | Potency, µM (series often up to 114 µM), for the others: at the highest dose activity change, negative = inhibition, actives largely listed as inhibitors | actives 3% (n = 360,000) | Q962Y6 | purified TGR, DTNB reduction, TNB absorbance 405 nm; active = well fitted inhibition curve with a large enough effect; inconclusive = small, poorly fitted or top-dose-only effect; inactive = no such curve, though single readings can be large or run the other way; also: potency is read from the fitted curve at half-maximal effect; % is scaled to controls: 0 for no effect and ±100 for the full control effect; nearly all actives have a fitted effect of over 60% in size
#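 Kinetic colorimetric format: TGR-catalysed, NADPH-driven DTNB reduction monitored via TNB absorbance. Enzyme dispensed at 20 nM; compound exposure 15 min at room temperature before reaction start.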
# FMDV inh – antivirals against foot and mouth disease virus; FMDV antiviral cell-based qHTS; Potency, µM (highest dose often 57.9 µM), for the others: at the highest dose activity change, negative = inhibition, actives largely listed as inhibitors; actives 1.2% (n = 410,000); calls by dose curve; tested in HEK293T cells; also: read-out not given here; potency is read from the fitted curve at half-maximal effect; % is scaled to controls: 0 for no effect and ±100 for the full control effect; nearly all actives have a fitted effect of over 45% in size
# The depositor's hits bear a star; ? = inconclusive; . = not tested or not shown. Shown are actives, neighbours in structure and some others; about 12% of the full set was active somewhere.
SMILES,Shiga toxin inh,CHX counter,Sm TGR inh,FMDV inh
CCN1C(=O)c2ccccc2S(=O)c2ccc(C(=O)N3CCN(c4ccc(F)cc4)CC3)cc21 (centres undefined),.,.,-18%,0%
Cc1ccc(C(C)C)cc1OCC(=O)NC1CCCCCCC1,.,.,-1%,-8%
O=C(COC(=O)CCCc1nc2ccccc2s1)NC(=O)NCc1ccco1,-2,0,-10%,-6%
NC(C(=O)O)[C@H](O)C(=O)O (some centres undefined),.,.,.,1%
COc1ccc(/C=C/C(=O)Nc2ccc3nc(N4CCC(C)CC4)cc(C)c3c2)cc1OC,.,.,0%,-13%
O=C(NC1CCCC1)C(c1ccc(F)cc1)N(Cc1ccc(F)cc1)C(=O)c1ccn[nH]1 (centres undefined),-10,2,-15%,-8%
O=C(NCc1cccnc1)c1cc(-c2ccccc2)on1,153,40*,-13%,97%
CCCCc1nn2c(=O)cc(COC(=O)CNC(=O)c3ccccc3C)nc2s1,.,.,11%,14%
CCCN(C(=O)COc1cc(=O)n(CC)c2ccccc12)c1ccc(C(C)C)cc1,.,.,-12%,?
O=C(c1cnccn1)N1CCC[C@@]2(CCN(c3cccc(-c4ccccc4)c3)C2)C1,.,.,.,0%
COc1ccc(CC2C(=O)N(C)C(=O)N(C)C2=O)c(OC)c1,6,10,?,-14%
Cc1ccc(CN2CCCn3nc(C(=O)NCCc4cccc(C)c4)cc3C2=O)cc1,.,.,0%,1%
c1ccc2nc3c(cc2c1)CCCCCC3,-4,11,-4%,-1%
N/C(=N\OC(=O)CC1CCCCC1)c1ccccn1,39,14,-13%,.
c1ccc2c(c1)NC(c1ccncc1)n1c-2nc2ccccc21 (centres undefined),35,1,9%,9%
COc1cc(C(=O)Nc2ccc(C)cn2)c([N+](=O)[O-])cc1OC,-1,1,0%,4%
Cc1cccc(N2CCN(c3nc4ccc(C(=O)c5ccccc5)cc4n4cnnc34)CC2C)c1 (centres undefined),.,.,4%,-14%
Cc1ccc(-c2ccc(CCC(=O)O)n2-c2ccc(C(C)C)cc2)cc1,.,.,40µM*,-11%
CNS(=O)(=O)c1ccc(NC(=O)c2csc(C)c2)cc1,36*,23*,-22%,49%
C/C(=N\Nc1ncc(Cl)cc1Cl)c1ccc(OC(F)F)cc1,42*,50*,-5%,22%
Cc1ccc(NS(=O)(=O)c2cccc(C(=O)N/N=C/c3ccc4c(c3)OCCO4)c2)c(C)c1,30,14*,9%,1%
Cn1cc(Cl)c(-c2nc3ccccc3[nH]2)n1,71*,26*,-1%,9%
COc1ccc(C(=O)NCC2Cc3cc(C)cc(-c4nc5ccccc5s4)c3O2)c(OC)c1OC (centres undefined),.,.,.,-26%
COC(=O)c1ccc(C(=O)OC)c(NC(=O)c2ccc(-c3ccccc3)s2)c1,.,.,-1%,-10%
CC(=O)c1ccc(S(=O)(=O)N2CCCC(N(C)CCc3ccccn3)C2)cc1 (centres undefined),-4,-2,20µM*,0%
SMILES,Shiga toxin inh,CHX counter,Sm TGR inh,FMDV inh
Cc1cnc(C(=O)Nc2ccc(-n3cnnn3)cc2)cn1,9,-2,2%,41%
COc1ccc2nc(Nc3ccc4c(c3)OCO4)sc2c1,45*,39*,8%,54%
COc1ccc(Cn2c(=O)c3oc4ccccc4c3n(Cc3cccc(C(F)(F)F)c3)c2=O)cc1,.,.,5%,-12%
COc1ccccc1C/C(N)=N/OC(=O)COc1ccc2ccccc2c1,-9,-3,0%,.
CN1CCN(c2ccccc2NC(=O)c2ccc(-c3ccccc3[N+](=O)[O-])o2)CC1,-3,-1,3%,0%
COCCCNC(=O)CCc1c(C)nc2cc(-c3ccc(Cl)cc3)nn2c1C,.,.,2%,6%
CCOC(=O)Cn1c(=O)c2c(nc3n2CCN3c2ccc(CC)cc2)n(C)c1=O,.,.,11%,-8%
COc1ccccc1N1C(=O)CC(N2CCN(c3ccc([N+](=O)[O-])cc3)CC2)C1=O (centres undefined),-5,0,40µM*,?
Cc1ccnc(NC(c2cccnc2)c2ccc3cccnc3c2O)c1 (centres undefined),-11,-2,.,-13%
Cc1ccc(CNc2nc3ccccc3n2C)o1,51*,54*,-12%,57%
O=C(CCl)NCCCN(C(=O)C(Cl)Cl)c1ccc([N+](=O)[O-])cc1,13,-1,28µM*,-29%
CCCCc1ccc(NC(=O)Nc2cnccn2)cc1,50*,23*,-3%,38%
COc1cccc(/C=N/n2cnc3ccccc32)c1OC,71,31*,-6%,18%
C=C1C(=O)OC2C1CCC(C)=C1C(=O)C3OC3(C)C12 (centres undefined),.,.,.,28µM*
COC(=O)c1ccc(NN=Nc2ccc(C)cc2)cc1,47*,59*,?,-9%
